Values joined by “and” are separate entries in the source; they are usually repeats but may differ in a detail not shown here. Equal entries are not always repeated.
Columns and labels:
Test in all cases: cell viability relative to vehicle control; higher = less cytotoxic
Settings in all cases: 10 µM
K562 = test system: K562
Summary of the method: (§1)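 After removal of identity-inconsistent compounds, the Selleck bioactive, kinase and epigenetic probe libraries were screened on CRISPR-edited mutant clones and isogenic wild-type clones of four leukaemia lines. Plates were 384-well, each well holding 2000 cells in 50 µL medium and receiving a single 10 µM acoustically dispensed dose. CellTiter-Glo luminescence was read 48 h later, after the supernatant was taken off. Genedata Screener was used to express viability as percent of the on-plate vehicle control.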

MARIMO = test system: MARIMO
Summary of the method: as §1

MOLM14 = test system: MOLM14
Summary of the method: as §1

OCI-AML2 = test system: OCI-AML2
Summary of the method: as §1

Row | SMILES | cell viability (K562; SRSF2 genotype: SRSF2 P95H/wt) | cell viability (K562; SRSF2 genotype: SRSF2 wt/wt) [%] | cell viability (MARIMO; SRSF2 genotype: SRSF2 P95H/wt) [%] | cell viability (MARIMO; SRSF2 genotype: SRSF2 wt/wt) [%] | cell viability (MOLM14; SRSF2 genotype: SRSF2 P95H/wt) [%] | cell viability (MOLM14; SRSF2 genotype: SRSF2 wt/wt) [%] | cell viability (OCI-AML2; SRSF2 genotype: P95H/wt) [%] | cell viability (OCI-AML2; SRSF2 genotype: wt/wt) [%]
1 | C=CC[N+]1([C@H]2C[C@H]3[C@@H]4CC[C@H]5C[C@H](O)[C@@H](N6CCOCC6)C[C@]5(C)[C@H]4CC[C@]3(C)[C@H]2OC(C)=O)CCCC1 [Rocuronium bromide] | 98.3% and 90.4% | 91.2 | 90.3 | 95.3 | 103 | 96.7 | 88.1 | 99.3
2 | O=C(NC1(c2ccccc2)CC1)c1c(CN2CCC(N3CCCCC3)CC2)c(-c2cccc(C(F)(F)F)c2)nc2cc(Br)ccc12 | 8.23% and 19.8% | 11.8 | 66.8 | 58.4 | 64.9 | 71.4 | 1.08 | 24.1
3 | C[C@H](CSC(=O)c1ccccc1)C(=O)N1C[C@@H](Sc2ccccc2)C[C@H]1C(=O)O [Zofenopril calcium] | 106% and 100% | 106 | 104 | 96.9 | 98.3 | 108 | 116 | 121
4 | N#CC(=Cc1ccc(O)c(O)c1)C(=O)NCc1ccccc1 [AG-490 (Tyrphostin B42)] | 101% and 99.8% | 91 | 78.5 | 92.8 | 95.9 | 103 | 90.4 | 93.7
5 | Cc1oc2nc3c(c(NC(=O)CN4CCCC4=O)c2c1C)CCCC3 [Coluracetam] | 95.4% and 96.3% | 105 | 93.7 | 104 | 103 | 103 | 94.9 | 99.4
6 | COC(=O)c1ccc(O)cc1 [Methyl 4-hydroxybenzoate] | 93% and 82.6% | 88.2 | 90.5 | 94.1 | 91.9 | 95.5 | 91.2 | 90.5
7 | C/C=C(/C)C(=O)OC(C)(C)[C@@H]1Cc2c(ccc3ccc(=O)oc23)O1 [Columbianadin] | 99.8% and 97.1% | 99.2 | 87.8 | 86.5 | 102 | 98.4 | 72.8 | 77.5
8 | C/C(O)=C(\C#N)C(=O)Nc1ccc(C(F)(F)F)cc1 [Teriflunomide] | 93.8% and 104% | 91.6 | 94.3 | 98.5 | 88.2 | 93.9 | 79.9 | 87.1
9 | COc1ccc2[nH]c([S@@+]([O-])Cc3ncc(C)c(OC)c3C)nc2c1 [NEXIUM (esomeprazole magnesium)] | 101% and 97.4% | 104 | 97 | 107 | 92 | 98.6 | 90.5 | 94.8
10 | O=c1[nH]cnc2[nH]ncc12 [Allopurinol Sodium (Aloprim)] | 90.9% and 86.7% | 90.5 | 89.1 | 93.1 | 86.6 | 91 | 90.6 | 95.1
11 | C=CCNC1=C2C[C@@H](C)C[C@H](OC)[C@H](O)[C@@H](C)/C=C(\C)[C@H](OC(N)=O)[C@@H](OC)/C=C\C=C(/C)C(=O)NC(=CC1=O)C2=O [17-AAG (Tanespimycin)] | 20.1% and 29.1% | 25 | 27.3 | 24.3 | 1.11 | 1.2 | 18.8 | 20.6
12 | Oc1ccc(OCc2ccccc2)cc1 [Monobenzone (Benoquin)] | 89.5% and 92.4% | 83.9 | 53.8 | 73 | 27.1 | 11.3 | 32.5 | 47.3
13 | Nc1nc(=O)[nH]cc1F [Flucytosine (Ancobon)] | 102% and 98.9% | 102 | 103 | 105 | 95.9 | 102 | 105 | 109
14 | Cc1cc2c(C(=O)NCC(C)c3ccccc3)c(O)c(O)cc2c(O)c1-c1c(C)cc2c(C(=O)NCC(C)c3ccccc3)c(O)c(O)cc2c1O (centres undefined) [Sabutoclax] | 1.68% and 1.16% | 2.42 | 12.7 | 13.8 | 22.8 | 13.7 | 22.6 | 36
15 | CC(C)c1nc(CN(C)C(=O)N[C@@H](CCN2CCOCC2)C(=O)N[C@H](CC[C@H](Cc2ccccc2)NC(=O)OCc2cncs2)Cc2ccccc2)cs1 [Cobicistat (GS-9350)] | 88.4% and 101% | 95.7 | 94.7 | 104 | 94.3 | 98.3 | 95 | 83.8
16 | O=C1CC(c2ccc(O)cc2)Oc2cc(O)ccc21 (centres undefined) [Liquiritigenin] | 99.3% and 104% | 106 | 116 | 93.6 | 99.8 | 104 | 121 | 99.3
17 | CCCCCCCCCCCCCCCCCCCCCCCCCCCCO [1-Octacosanol] | 107% and 110% | 98.7 | 109 | 106 | 100 | 106 | 96.2 | 108
18 | Cc1cc(C)nc(O)n1.O=C(Nc1ccc([N+](=O)[O-])cc1)Nc1ccc([N+](=O)[O-])cc1 [Nicarbazin] | 100% and 101% | 110 | 97 | 106 | 103 | 101 | 120 | 97.1
19 | COc1ccc(C(=O)CC2(O)C(=O)Nc3c(Cl)ccc(Cl)c32)cc1 (centres undefined) | 16.2% and 28.8% | 27.4 | 7.08 | 8.57 | 6.9 | 2.04 | 4.82 | 10.3

Row | SMILES | cell viability (K562; SRSF2 genotype: SRSF2 P95H/wt) | cell viability (K562; SRSF2 genotype: SRSF2 wt/wt) [%] | cell viability (MARIMO; SRSF2 genotype: SRSF2 P95H/wt) [%] | cell viability (MARIMO; SRSF2 genotype: SRSF2 wt/wt) [%] | cell viability (MOLM14; SRSF2 genotype: SRSF2 P95H/wt) [%] | cell viability (MOLM14; SRSF2 genotype: SRSF2 wt/wt) [%] | cell viability (OCI-AML2; SRSF2 genotype: P95H/wt) [%] | cell viability (OCI-AML2; SRSF2 genotype: wt/wt) [%]
20 | Cc1c(OCC(F)(F)F)ccnc1C[S+]([O-])c1nc2ccccc2[nH]1 (centres undefined) [Lansoprazole] | 98% and 96.2% | 90 | 98.6 | 104 | 103 | 95.5 | 91.7 | 102
21 | C[C@H]1Oc2cc(cnc2N)-c2c(nn(C)c2C#N)CN(C)C(=O)c2ccc(F)cc21 | 102% and 95.5% | 99.1 | 91.1 | 91 | 119 | 106 | 94.9 | 104
22 | COc1ccc(C(C)=O)c(O)c1 [Paeonol (Peonol)] | 103% and 101% | 99.5 | 104 | 97.9 | 102 | 102 | 98.3 | 91.5
23 | C[N+]1(C)[C@@H]2CC[C@H]1C[C@@H](OC(=O)C(O)c1ccccc1)C2 (some centres undefined) [Homatropine Methylbromide] | 103% and 100% | 101 | 106 | 114 | 102 | 104 | 92.9 | 105
24 | Oc1ccc2c(c1)OCO2 [Sesamol] | 96.7% and 82% | 83.8 | 76.8 | 88.2 | 86.5 | 88 | 92 | 92.1
25 | Fc1ccc(Cl)cc1-c1nc(Nc2ccncc2)c2nccnc2n1 | 86.8% and 88.9% | 79.9 | 92.1 | 104 | 108 | 96 | 104 | 103
26 | CCOC(=O)c1ccc(C#Cc2ccc3c(c2)C(C)(C)CCS3)nc1 [Tazarotene (Avage)] | 81% and 84.7% | 78.1 | 46.6 | 40.8 | 76.2 | 88.1 | 14.1 | 27.8
27 | NCCOCCOCCNC(=O)Cc1ccc(Nc2nc(NCc3ccc(F)cc3)nc(NCC3CCCCC3)n2)cc1 [AP-III-a4 (ENOblock)] | 81.5% and 90.7% | 87.5 | 94.3 | 97.1 | 16 | 14 | 75.2 | 79.6
28 | C[C@H]1CO[C@@H]2Cn3cc(C(=O)NCc4ccc(F)cc4F)c(=O)c(O)c3C(=O)N12 | 84.6% and 81.9% | 71.5 | 90.2 | 95.4 | 92.8 | 88.8 | 83.9 | 86.6
29 | O=C1c2ccc(Nc3ccc(F)cc3F)cc2CCc2ccc(OC[C@H](O)CO)cc21 [Skepinone-L] | 84.7% and 79.7% | 77.7 | 91.7 | 100 | 104 | 102 | 77.2 | 73.7
30 | CCCS(=O)(=O)Nc1ccc(F)c(C(=O)c2c[nH]c3ncc(-c4ccc(Cl)cc4)cc23)c1F [Vemurafenib (PLX4032, RG7204)] | 92.8% and 102% | 94.8 | 92.6 | 106 | 102 | 108 | 111 | 105
31 | N#Cc1cccc(-c2c[nH]c3ncnc(N4CCOCC4)c23)c1 | 102% and 106% | 102 | 81.9 | 92.8 | 96.8 | 103 | 109 | 106
32 | O=C(O)c1ccc(O)c2ncccc12 | 99.2% and 102% | 97.3 | 107 | 108 | 98.9 | 102 | 108 | 102
33 | COCCNCc1ccc(-c2cc3nccc(Oc4ccc(NC(=O)C5(C(=O)Nc6ccc(F)cc6)CC5)cc4F)c3s2)nc1 [Sitravatinib (MGCD516)] | 14.2% and 25.4% | 10.6 | 67.2 | 78.5 | 5.4 | 8.33 | 14.1 | 27.3
34 | CN(CC(=O)N(Cc1ccc(C2CCCCC2)cc1)c1ccc(C(=O)O)cc1)S(=O)(=O)c1c(F)c(F)c(F)c(F)c1F | 10.6% and 6.35% | 7.31 | 10.3 | 2.43 | 0.37 | 0.15 | 0.12 | 0.08
35 | COc1cc2nc(N3CCCC3)nc(NCCCCCN3CCCC3)c2cc1OC | 2.75% and 3.32% | 4.26 | 9.85 | 3.33 | 0.26 | 0.27 | 0.31 | 0.37
36 | O=C(NC1CCN(CCCCC2(C(=O)NCC(F)(F)F)c3ccccc3-c3ccccc32)CC1)c1ccccc1-c1ccc(C(F)(F)F)cc1 [Lomitapide] | 0.51% and 0.47% | 0.4 | 0.42 | 0.43 | 0.37 | 0.37 | 0.35 | 0.46
37 | CC(=O)O[C@@]12CO[C@@H]1C[C@H](O)[C@@]1(C)C(=O)[C@H](O)C3=C(C)[C@@H](OC(=O)[C@H](O)[C@@H](NC(=O)OC(C)(C)C)c4ccccc4)C[C@@](O)([C@@H](OC(=O)c4ccccc4)[C@H]21)C3(C)C [Docetaxel (Taxotere)] | 25.3% and 36.8% | 34.7 | 6.89 | 5.5 | 7.8 | 4.57 | 7.58 | 13.3
38 | COc1ccc(C(=O)Nc2sc3c(c2C(N)=O)CCCC3)cc1OC | 95.4% and 96.5% | 91.5 | 93.8 | 91.9 | 79.8 | 93 | 85.2 | 81.4
